# Measurements: PubChem BioAssay (EPA / NIEHS)
# Results filed as inconclusive are left out. Some compounds were tested as several samples or in several runs, with calls that do not always agree. Activity calls are given as the source filed them. How the source made its calls, unless noted: active means hit-call score of the fitted dose curve at least 0.9, where 1 is the maximum; inconclusive means response in the unintended direction; inactive means score below 0.9.
# How the values were obtained:
# [1] = biological target: frog Thyroid hormone Receptor alpha (TRa), thra-a (gene 397942) (UniProt P15204); experiment: ATG_frTRa_XSP2: Attagene TRANS-FACTORIAL Multi-Species (XSP2) HepG2 Assay for frog Thyroid hormone Receptor alpha (TRa) (AID 2283839);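 on AC50: AC50 reflects induction of frog TRa-driven reporter mRNA above DMSO baseline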
# Protocol: ATG_XSP2_multi-species_TRANS is a cell-based, multiplexed assay created by modifying the existing Attagene TRANS-FACTORIAL system to include a panel of nuclear receptors from some or all the following species: human (Homo sapiens), mouse (Mus musculus), frog (Xenopus laevis), zebrafish (Danio rerio), chicken (Gallus gallus), and turtle (Chrysemys picta). The ECOTOX-FACTORIAL format uses HepG2, a human liver cell line, with measurements taken at 24 hours after chemical dosing in a 24-well plate. Xsp2 included 3 nM 6-alpha-fluorotestosterone and 1.5 nM norgestrel to stimulate the androgen receptor.ATG_frTRa_XSP2 is one of 29 assay components measured or calculated from the ATG_XSP2_multi-species_TRANS assay. It is designed to make measurements of mRNA induction, a form of inducible reporter, as detected with fluorescence intensity signals by Reverse transcription polymerase chain reaction (RT-PCR) and Capillary electrophoresis technology.The assay endpoint ATG_frTRa_XSP2 was analyzed in the positive analysis fitting direction relative to DMSO as the negative control and baseline of activity. Using a type of inducible reporter, measures of mRNA for gain-of-signal activity can be used to understand the reporter gene at the transcription factor-level as they relate to the gene TR. Furthermore, this assay endpoint can be referred to as a primary readout, because this assay has produced multiple assay endpoints where this one serves a reporter gene function. To generalize the intended target to other relatable targets, this assay endpoint is annotated to the nuclear receptor intended target family, where the subfamily is non-steroidal.
# Human liver HepG2 cells are transiently transfected with multiple reporter transcription units (MRTUs) in 6-well plates using FuGene 6 reagent (Roche; 3 ml FuGene/1 mg DNA). The MRTU constructs are regulated by a cis-regulating element (promoter). […] A major difference between the CIS and TRANS system is that in CIS activities of endogenous TFs are measured, whereas the TRANS assay evaluates changes in activities of exogenous, chimeric NR-Gal4 proteins. […] At the end of 24 hour incubation, total RNA was isolated using TriZol reagent (Invitrogen). The isolated RNA is then reverse-transcribed using oligo(dT) primer and Mo-MLV reverse transcriptase (Invitrogen) with DNAse I (Ambion) treatment for 30 min. The one-tenth of the produced cDNA was amplified by PCR using Taq DNA polymerase (Invitrogen) and two reporter sequence-specific primers. The PCR products were fluorescently labeled by primer extension with 6-arboxyfluorescein (6-FAM) 5'-labeled reporter sequence-specific primer (2 min at 95 C, 20 s at 68 C and 10 min at 72 C) and these products were digested with 5U of HpaI (New England Biolabs) for 2h at 37 C. The fragments were purified using Qiaquick PCR columns (Qiagen), analyzed on an ABI 3130xL genetic analyzer (Applied Biosystems) with peak positions identified by using a set of X-rhodamine (ROX)-labeled MapMarker1000 molecular weight standards (BioVentures). The raw capillary electrophoresis data was processed using Attagraph software (Attagene).
# [2] = biological target: human Thyroid hormone Receptor beta (TRb), THRB (gene 7068) (UniProt P10828); experiment: ATG_hTRb_XSP2: Attagene TRANS-FACTORIAL Multi-Species (XSP2) HepG2 Assay for human Thyroid hormone Receptor beta (TRb) (AID 2283840);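 further: actives raise reporter mRNA so potency reflects agonist-like gain of signal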
# Summary of the method: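 HepG2 cells were transiently transfected with GAL4-UAS multiplexed reporter units expressing chimeric NR-Gal4 proteins, dosed 24 h; reporter mRNA was quantified by RT-PCR, fluorescent labeling, HpaI digestion and capillary electrophoresis, fitted for gain of signal versus DMSO.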
# [3] = system: Sodium/Iodide Symporter (NIS), SLC5A5 (gene 6528); experiment: CPHEA_Stoker_NIS_Inhibition_RAIU: CPHEA's Radioactive Iodide Uptake (RAIU) Assay for Sodium/Iodide Symporter (NIS) Inhibition, Stoker and Laws Labs (AID 2283841)
# Summary of the method: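 hNIS-HEK293T-EPA cells incubated 2 h at room temperature with compound (0.001–100 uM, 0.5% DMSO) and 329 pM final 125I in HBSS/10 mM HEPES, pH 7.4. Intracellular 125I counted; normalised to DMSO maximal uptake, triplicate, three biological replicates.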
# [4] = CPHEA_Stoker_NIS_Cytotoxicity: Cytotoxicity Assessment for CPHEA's Radioactive Iodide Uptake (RAIU) Assay for Sodium/Iodide Symporter (NIS) Inhibition, Stoker and Laws Labs (AID 2283897);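 on AC50: active means loss of ATP signal versus DMSO meaning cytotoxicity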
# Summary of the method: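 hNIS-HEK293T-EPA cells, human NIS expressed in HEK293T, treated 2 h with chemicals (0.001–100 uM, 0.5% final DMSO). ATP content read by CellTiter-Glo luminescence; loss of signal analysed relative to DMSO.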
# [5] = CEETOX_H295R_11DCORT_noMTC: CeeTox H295R High-throughput Steroidogenesis Assay for 11-Deoxycortisol (11DCORT), maximum tolerated concentration (MTC) filtered results only (AID 2283911; active means hit-call score of the fitted dose curve at least 0.9, where 1 is the maximum; inactive means score below 0.9); settings: actives raise or lower the signal
# Summary of the method: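 HPLC-MS/MS read-out of 11-deoxycortisol after MTBE extraction of H295R medium. Cells: forskolin 10 uM pre-stimulation 48 h, chemical 48 h, 0.1% DMSO final. Bidirectional fit vs DMSO baseline; no MTC filtering.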
# [6] = CEETOX_H295R_OHPREG_noMTC: CeeTox H295R High-throughput Steroidogenesis Assay for OH-Pregnenolone (OHPREG), maximum tolerated concentration (MTC) filtered results only (AID 2283912; active means hit-call score of the fitted dose curve at least 0.9, where 1 is the maximum; inactive means score below 0.9); settings: actives raise or lower the signal
# Protocol: CEETOX_H295R is a cell-based, multiplexed-readout assay that uses H295R, a human adrenal gland cell line, with measurements taken at 48 hours after chemical dosing in a 96-well plate.CEETOX_H295R_OHPREG_noMTC is one of 12 assay component(s) measured or calculated from the CEETOX_H295R assay (11 hormones and 1 viability assay). It is designed to make measurements of hormone induction, a form of inducible reporter, as detected with absorbance signals by HPLC-MS-MS technology. The concentrations for these components have not been pre-filtered for the maximum tolerated concentration (MTC) based on the MTT assay (_noMTC).Data from the assay component CEETOX_H295R_OHPREG_noMTC was analyzed into 1 assay endpoint. This assay endpoint, CEETOX_H295R_OHPREG_noMTC, was analyzed with bidirectional fitting relative to DMSO as the negative control and baseline of activity. […]
# Cell culture and media preparation procedures were conducted in accordance with OECD Test No. 456 guidelines, with minor modifications. […] For steroid quantification, media samples were shipped to OpAns, LLC (Durham, NC) on dry ice, and samples were thawed to room temperature prior to liquid-liquid extraction. […] Steroid hormones were separated by HPLC, eluted using a reverse phase C18 gradient with electrospray positive ionization, followed by quantification by tandem mass spectrometry (MS/MS). Data were acquired on a MassHunter Workstation Acquisition version B03.01 (Agilent Technologies, Inc.) and processed using MassHunter Quantitative Analysis for QQQ. Accuracy was determined for each hormone analyte from 3 standards to determine upper and lower limits of quantification (ULOQ and LLOQ, respectively) using a 7-point standard curve. Precision and accuracy of the extraction and quantification methods were calculated as the percent relative standard deviation (%RSD) of the spiked standards and percent spiked standard recovered, respectively. […] Test medium was removed following chemical exposure, and cell viability was evaluated in the same wells by MTT. […]
# [7] = CEETOX_H295R_OHPROG_noMTC: CeeTox H295R High-throughput Steroidogenesis Assay for OH-Progesterone (OHPROG), maximum tolerated concentration (MTC) filtered results only (AID 2283914; active means hit-call score of the fitted dose curve at least 0.9, where 1 is the maximum; inactive means score below 0.9); settings: actives raise or lower the signal
# Summary of the method: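 H295R cells prestimulated 48 h with 10 uM forskolin, then exposed 48 h to chemical (0.1% DMSO final). 17alpha-hydroxyprogesterone in medium quantified by HPLC-MS/MS after MTBE extraction; bidirectional fitting versus DMSO, concentrations not MTC-filtered.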
# [8] = CEETOX_H295R_ANDR_noMTC: CeeTox H295R High-throughput Steroidogenesis Assay for Androstenedione (ANDR), maximum tolerated concentration (MTC) filtered results only (AID 2283915; active means hit-call score of the fitted dose curve at least 0.9, where 1 is the maximum; inactive means score below 0.9); settings: actives raise or lower the signal
# Summary of the method: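 H295R cells, passage 10 or below, prestimulated 48 h with 10 uM forskolin, then exposed 48 h to chemical in 0.1% DMSO. Medium androstenedione extracted with MTBE, quantified by HPLC-MS/MS; concentrations not MTC-filtered; bidirectional fit versus DMSO.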
# [9] = CEETOX_H295R_CORTISOL_noMTC: CeeTox H295R High-throughput Steroidogenesis Assay for Cortisol, maximum tolerated concentration (MTC) filtered results only (AID 2283916; active means hit-call score of the fitted dose curve at least 0.9, where 1 is the maximum; inactive means score below 0.9); settings: actives raise or lower the signal
# Summary of the method: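 H295R human adrenal cells prestimulated 48 h with 10 uM forskolin, then exposed 48 h to chemical in 0.1% DMSO; cortisol in medium quantified by HPLC-MS/MS; bidirectional fit vs DMSO baseline, concentrations not MTT-filtered for MTC.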
# [10] = CEETOX_H295R_CORTIC_noMTC: CeeTox H295R High-throughput Steroidogenesis Assay for Corticosterone (CORTIC), maximum tolerated concentration (MTC) filtered results only (AID 2283917; active means hit-call score of the fitted dose curve at least 0.9, where 1 is the maximum; inactive means score below 0.9); settings: actives raise or lower the signal
# Summary of the method: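 H295R adrenal cells pre-stimulated 48 h with 10 uM forskolin, then exposed 48 h to chemical in 0.1% DMSO; corticosterone in medium quantified by HPLC-MS/MS, fitted bidirectionally versus DMSO without MTT-based concentration filtering.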
# Chain of human Thyroid hormone Receptor beta (TRb), THRB (gene 7068) (P10828 whole entry, looked up, the tested form may be a part): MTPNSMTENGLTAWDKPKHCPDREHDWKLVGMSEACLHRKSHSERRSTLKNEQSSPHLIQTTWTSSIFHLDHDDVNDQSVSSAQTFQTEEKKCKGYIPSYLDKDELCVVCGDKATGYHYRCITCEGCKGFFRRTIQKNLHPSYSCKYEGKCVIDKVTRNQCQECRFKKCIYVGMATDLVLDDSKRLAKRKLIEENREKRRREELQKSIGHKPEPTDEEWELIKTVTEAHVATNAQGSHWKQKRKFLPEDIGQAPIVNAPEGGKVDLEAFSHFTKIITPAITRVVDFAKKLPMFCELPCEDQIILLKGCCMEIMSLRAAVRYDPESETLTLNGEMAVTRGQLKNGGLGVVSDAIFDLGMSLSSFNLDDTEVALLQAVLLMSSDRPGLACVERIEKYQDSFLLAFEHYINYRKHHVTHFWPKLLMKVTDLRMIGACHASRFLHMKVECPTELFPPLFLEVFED
# Chain of frog Thyroid hormone Receptor alpha (TRa), thra-a (gene 397942) (P15204 whole entry, looked up): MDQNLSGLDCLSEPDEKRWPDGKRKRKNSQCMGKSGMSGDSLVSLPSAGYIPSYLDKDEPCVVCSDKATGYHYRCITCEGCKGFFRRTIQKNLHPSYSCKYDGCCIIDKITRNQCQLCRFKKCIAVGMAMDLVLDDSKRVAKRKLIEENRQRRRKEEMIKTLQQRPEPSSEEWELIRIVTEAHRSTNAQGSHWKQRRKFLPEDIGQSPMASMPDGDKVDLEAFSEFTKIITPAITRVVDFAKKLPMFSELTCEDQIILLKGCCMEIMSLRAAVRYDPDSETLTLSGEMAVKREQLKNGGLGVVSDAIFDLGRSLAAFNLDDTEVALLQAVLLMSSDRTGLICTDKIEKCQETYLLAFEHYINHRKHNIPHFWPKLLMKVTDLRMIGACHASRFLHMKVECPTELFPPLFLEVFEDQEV
smiles,measurement,setting,value
CCOP(=S)(OCC)O/N=C(\C#N)c1ccccc1,outcome,[1],inactive
same,outcome,[2],inactive
same,outcome,[3],inactive
same,outcome,[4],inactive
C=CC(Cl)CCl (stereo unspecified),outcome,[3],inactive
same,outcome,[4],inactive
O=C1c2ccccc2C(=O)C1C(=O)C(c1ccccc1)c1ccc(Cl)cc1 (stereo unspecified),outcome,[3],inactive
same,outcome,[4],inactive
c1cc[c]([Sb]([c]2ccccc2)[c]2ccccc2)cc1,outcome,[5],inactive
same,AC50,[6],50 µM (active)
same,AC50,[7],1.53 µM (active)
same,AC50,[8],27.8 µM (active)
same,AC50,[9],11.3 µM (active)
same,AC50,[10],8.85 µM (active)
COCCl,outcome,[1],inactive
same,outcome,[2],inactive
CC(C)(C)c1ccccc1O,outcome,[4],inactive
CCCSP(=S)(OCC)Oc1ccc(SC)cc1 (stereo unspecified),outcome,[3],inactive
same,outcome,[4],inactive
Oc1c(Br)cc(Br)cc1Br,outcome,[3],inactive
same,outcome,[4],inactive
O=C(NC(=O)c1c(F)cccc1F)Nc1cc(Cl)c(OC(F)(F)C(F)C(F)(F)F)cc1Cl (stereo unspecified),outcome,[3],inactive
same,outcome,[4],inactive
O=[N+]([O-])c1ccccc1O,outcome,[3],inactive
same,outcome,[4],inactive
Cc1cc(Cl)ccc1OC(C)C(=O)O (stereo unspecified),outcome,[3],inactive
CCOc1ccc(N)cc1,outcome,[3],inactive
same,outcome,[4],inactive
CCC[CH2][Sn]([CH2]CCC)([CH2]CCC)[CH2]CCC,outcome,[3],inactive
same,outcome,[4],inactive
CC(C)N(C(=O)CCl)c1ccccc1,outcome,[3],inactive
same,outcome,[4],inactive
O=c1oc2ccccc2c(O)c1C(CC(O)c1ccc(-c2ccc(Br)cc2)cc1)c1ccccc1 (stereo unspecified),outcome,[2],inactive
[Cl][Sn]([c]1ccccc1)([c]1ccccc1)[c]1ccccc1,outcome,[1],inactive
same,AC50,[2],0.558 µM (active)
CCOCn1c(-c2ccc(Cl)cc2)c(C#N)c(Br)c1C(F)(F)F,AC50,[3],0.616 µM (active)
same,outcome,[4],inactive
CC1(C)[C@H](C(=O)O[C@H](C#N)c2cccc(Oc3ccccc3)c2)[C@@H]1/C=C(\Cl)C(F)(F)F,outcome,[3],inactive
O=C(O)C1(c2ccc3c(c2)OC[C@H](Cc2ccc(-c4ccccc4)cc2)[C@H]3O)CCCC1,outcome,[3],inactive
same,outcome,[4],inactive
O=S1OC[C@@H]2[C@H](CO1)[C@]1(Cl)C(Cl)=C(Cl)[C@@]2(Cl)C1(Cl)Cl (stereo partly specified),outcome,[3],inactive
same,outcome,[4],inactive
CCCCCCCCCCCCOS(=O)(=O)O,outcome,[3],inactive
same,outcome,[4],inactive
OC[P+](CO)(CO)CO,AC50,[5],6.54 µM (active)
same,AC50,[6],6.42 µM (active)
same,AC50,[7],3.48 µM (active)
same,AC50,[9],4.63 µM (active)
same,AC50,[10],3.54 µM (active)
Cc1cc(Cl)ccc1N,outcome,[5],inactive
same,outcome,[6],inactive
same,AC50,[7],25.5 µM (active)
same,outcome,[9],inactive
same,outcome,[10],inactive
CC(=Cc1ccccc1)[N+](=O)[O-],outcome,[3],inactive
same,outcome,[4],inactive
N#CS,AC50,[3],6.43 µM (active)
same,outcome,[4],inactive
Oc1cc(Cl)c(Cl)cc1Cl,AC50,[1],100 µM (active)
same,outcome,[1],inactive
same,outcome,[2],inactive
same,outcome,[3],inactive
same,outcome,[4],inactive
CCCCCCCCCCCCc1cccc(S(=O)(=O)O)c1,outcome,[3],inactive
same,outcome,[4],inactive
CCC[CH2][Sn]([Cl])([Cl])[CH2]CCC,AC50,[3],3.24 µM (active)
same,outcome,[4],inactive
CC(C)=CC1C(C(=O)OCc2cccc(Oc3ccccc3)c2)C1(C)C (stereo unspecified),outcome,[3],inactive
same,outcome,[4],inactive
N#CCCC(Br)(C#N)CBr (stereo unspecified),outcome,[3],inactive
same,outcome,[4],inactive
CC(O)(CS(=O)(=O)c1ccc(F)cc1)C(=O)Nc1ccc(C#N)c(C(F)(F)F)c1 (stereo unspecified),outcome,[1],inactive
same,AC50,[2],155 µM (active)
same,outcome,[2],inactive
same,AC50,[3],9.92 µM (active)
same,AC50,[4],88.7 µM (active)
